Screening results as filed in PubChem.
L929 necroptosis: inhibitors of zVAD-triggered necroptosis, primary screen, L929 cells; hit rate 0.38% among 220,000; viability rescue, % at 10 µM; L929 zVAD necroptosis rescue, ATP luminescence, 24 h; with zVAD 60 µM; AID 1377, 2008;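 active = activation, scaled between plate controls, above about 75%, limit read from the data; inactive = activation under that limit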;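 also: 0% = zVAD with DMSO and 100% = DMSO alone without zVAD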
TNF necrop inh: inhibitors of TNF-alpha triggered necroptosis, primary screen, cell-based, Jurkat FADD-/-, single concentration. hit rate 0.068% among 220,000. AID 463075, 2010. activation (protection from cell death), % at 10 µM. Jurkat FADD-/- TNF necroptosis rescue, ATP luminescence, 24 h; 0 = TNF only, 100 = no-TNF cells;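 active = activation, meaning protection from cell death, of at least 50% relative to plate controls; inactive = activation below 50%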;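 also: necroptosis triggered by 40 ng/mL TNF-alpha added together with compound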
HSV augment: enhancers of HSV replication in host cells, fold increase, host cell viability | HSV replication augmentation in cells | maximum fold increase | hit rate 0.005% among 220,000 | AID 1956, 2009; in the data active = maximum fold increase above about 1.5; tested in PC3 cells
Wee1 degr inh: Wee1 degradation inhibitors, primary screen, cell-based, HeLa, Wee1K328M-luciferase, luminescence | hit rate 1.2% among 220,000 | AID 1321, 2008 | reporter increase, % at 5 µM | HeLa Luc-Wee1K328M stability; 100% = proteasome inhibitor MG132 effect;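 active = activation above the mean of all tested compounds plus 3 SD, set per screening run, cut at about 8.8% in these data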;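 also: cells exposed to compound for 20 h before luminescence read; 0% = DMSO alone and 100% = MG132 at 30 µM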
Target sequence (P30291 whole entry K328M): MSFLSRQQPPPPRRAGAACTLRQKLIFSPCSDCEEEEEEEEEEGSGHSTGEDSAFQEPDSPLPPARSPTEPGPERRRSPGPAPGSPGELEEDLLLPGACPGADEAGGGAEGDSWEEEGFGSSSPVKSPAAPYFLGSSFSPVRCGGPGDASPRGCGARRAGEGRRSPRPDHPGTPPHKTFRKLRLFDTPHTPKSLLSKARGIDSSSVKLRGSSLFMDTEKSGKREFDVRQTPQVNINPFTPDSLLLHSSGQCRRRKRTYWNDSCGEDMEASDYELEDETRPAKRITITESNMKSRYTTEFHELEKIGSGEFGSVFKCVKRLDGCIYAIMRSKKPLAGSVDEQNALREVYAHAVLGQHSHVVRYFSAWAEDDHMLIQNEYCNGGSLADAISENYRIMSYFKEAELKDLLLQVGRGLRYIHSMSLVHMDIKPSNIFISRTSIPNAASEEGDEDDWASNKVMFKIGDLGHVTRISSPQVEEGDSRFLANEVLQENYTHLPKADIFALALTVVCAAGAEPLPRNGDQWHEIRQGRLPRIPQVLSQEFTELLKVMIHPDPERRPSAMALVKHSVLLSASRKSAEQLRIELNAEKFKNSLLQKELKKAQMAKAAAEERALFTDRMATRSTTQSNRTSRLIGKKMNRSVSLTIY
V-ATPase pHluor: regulators of yeast V-ATPase proton pumping, primary screen, pHLuorin cytosolic pH fluorescence | S. cerevisiae | response, % at 10 µM | hit rate 0.37% among 350,000; in the data active = response mostly above about 7.3%, no sharp cut-off; inactive = mostly below about 5.4%; also: actives read high
V-ATPase pH SP: yeast V-ATPase proton pumping modulators, confirmation, S. cerevisiae, pH-sensitive GFP, second cherry-pick | shares compounds with V-ATPase pHluor | S. cerevisiae pHLuorin cytosolic pH, V-ATPase proton transport | response, % at 10 µM | hit rate 2% among 980 | AID 602197, 2012; in the data active = response above about 24%;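 also: plate controls were vehicle wells for no effect and positive control wells for full effect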
Numbers without * were called inactive; i = inactive; ? = inconclusive; / = no result shown. This is a sample that favours compounds with a hit; in the whole collection about 1.4% have one here.

SMILES | L929 necroptosis | TNF necrop inh | HSV augment | Wee1 degr inh | V-ATPase pHluor | V-ATPase pH SP
O=C(NNc1nc2ccccc2s1)c1ccc(F)cc1 | 0.2 | 2.0 | i | 0.9 | 5.8* | 3.0
COc1cccc(S(=O)(=O)N(C)C[C@@H]2OCc3cnnn3CCCC(=O)N([C@H](C)CO)C[C@@H]2C)c1 | / | / | / | / | 7.5* | 1.0
Cc1nn(C)cc1C(C)NC(=O)c1cc(COc2c(F)cccc2F)on1 (stereo not drawn) | -0.5 | -0.3 | i | 6.5 | 11.3* | -2.8
Fc1cccc(Cl)c1CNn1cn[nH]c1=S | 0.5 | 0.9 | i | -0.8 | 11.2* | 4.5
CC1CCCCC1NC(=O)Cn1c(CN2CCCCC2)nc2ccccc2c1=O (stereo not drawn) | -0.4 | -3.3 | i | -2.0 | -5.4 | /
CCOc1cccc2cc(C(=O)NCc3ccc(F)cc3)c(=N)oc12 | / | / | / | / | -2.6 | /
Cc1ccc(NC(=O)N2CCCC2C(=O)NCC2CCCO2)cc1 (stereo not drawn) | 5.1 | -0.5 | i | 1.8 | -1.9 | /
O=C(/C=C/c1ccccc1)NCCS(=O)(=O)N1CCN(c2ccccc2)CC1 | / | / | / | / | 6.5* | 1.2
CCOC(=O)C1(C(=O)OCC)NC(=O)CC1CC (stereo not drawn) | / | / | / | / | 12.0* | -0.5
CC(C)(C)OC(=O)N[C@@H](Cc1ccccc1)C(=O)N[C@@H](CO)[C@H](O)[C@@H]1C[C@@H]1C(=O)NC1CC1 | / | / | / | / | 11.2* | -1.2
C=CCn1c(O)c(N=NC(=O)OCC)c2ccccc21 | 1.0 | -0.5 | i | 1.8 | -0.3 | 4.6
CN1CCc2c(sc(N)c2C(=O)O)C1 | 1.2 | 0.4 | i | 0.4 | 9.6* | 1.4
Cc1csc(NC(=O)c2cc3c(s2)CCCC3)n1 | 0.8 | -2.4 | i | -1.8 | -0.6 | /
Cc1ccc(S(=O)(=O)N(C)c2ccc(OCC(=O)Nc3cccc(-n4cnnn4)c3C)cc2)cc1 | -0.1 | -0.9 | i | 2.2 | -0.9 | /
CC1CCCC(NC(=O)COC(=O)/C=C/c2ccc([N+](=O)[O-])cc2)C1C (stereo not drawn) | / | / | / | / | -1.9 | /
CCCn1c(C(O)c2cc(OC)c(OC)c(OC)c2)nc2ccccc21 (stereo not drawn) | / | / | / | / | -0.2 | /
CC(=O)Nc1ccc(N/C=C(\C=O)c2nc3ccccc3o2)cc1 | 1.2 | -2.5 | i | -4.9 | -33.3 | /
O=C(O)c1cc(NC(=O)c2ccc3c(c2)C(=O)N(Cc2ccccc2)C3=O)cc(C(=O)O)c1 | / | / | / | / | 7.6* | -1.7
CCNCc1cc([N+](=O)[O-])ccc1OCC | 0.1 | 1.5 | i | -2.0 | -0.7 | /
N/C(=N\OC(=O)COc1ccc2ccccc2c1Br)c1ccncc1 | 2.3 | 0.9 | i | 3.2 | / | /
CN1/C(=C\C(=S)NC(=O)c2ccc([N+](=O)[O-])cc2)C(C)(C)c2ccccc21 | 0.8 | -1.1 | ? | -4.5 | 13.4* | 0.1
CCc1nn(CC(=O)N2CCCCCC2)c(=O)c2cc3ccccc3n12 | / | / | / | / | 13.1* | 0.7
COc1ccc(C(=O)Nc2ccc(S(=O)(=O)Nc3nccc(C)n3)cc2)cc1 | / | / | / | / | 1.5 | /
O=C1OCCC1Sc1nnc(-c2ccc(Cl)cc2Cl)o1 (stereo not drawn) | 0.0 | 0.9 | i | -1.9 | 2.0 | /
O=C(Cc1n[nH]c(=O)c2ccccc12)OCC(=O)c1ccc2c(c1)OCCO2 | 0.1 | -10.0 | i | 0.3 | 12.1* | -1.5
SMILES | L929 necroptosis | TNF necrop inh | HSV augment | Wee1 degr inh | V-ATPase pHluor | V-ATPase pH SP
O=[N+]([O-])c1cc([N+](=O)[O-])c(N2CCCCCC2)cc1NCCO | -0.1 | 5.2 | i | -2.3 | 8.3* | -0.6
Cc1cc(C)n2nc(SCC(=O)Nc3ccccc3C)nc2n1 | / | / | / | / | 1.0 | /
COc1ccc(N(CC(=O)Nc2cccc3ccccc23)S(C)(=O)=O)cc1 | / | / | / | / | 8.5* | -0.7
CCOC(=O)CSc1nc(=O)n2ccccc2n1 | 0.1 | 0.9 | i | -1.0 | 2.1 | /
O=C(CSc1nnc(-c2ccccc2)o1)NC1CC1 | / | / | / | / | -0.1 | -1.4
CC1CCCCC1NC(=O)Cn1nnc2ccccc2c1=O (stereo not drawn) | 5.8 | 1.1 | i | 0.4 | 17.6* | -3.2
CCNC(=S)NC1CC2CCCC(C1)N2Cc1ccc(C)cc1 (stereo not drawn) | / | / | / | / | 6.3* | 2.3
CC(C)(C)NC(=O)COc1ccccc1C#N | 1.5 | 1.1 | i | -1.6 | -1.2 | /
COc1ccc(OC)c(NC(=O)c2ccc(OC3CSC3)cc2)c1 | 1.2 | 1.0 | i | -1.9 | 12.7* | -1.7
O=C(CN1C(=O)NC2(CCCC2)C1=O)N1CCc2ccccc2C1 | 1.8 | 0.4 | i | 0.1 | -0.4 | /
C[C@H](CO)N1C[C@H](C)[C@H](CN(C)Cc2cncnc2)Oc2cc(Br)ccc2S1(=O)=O | / | / | / | / | 3.4 | /
O=C(NCCCN1CCN(CCCNC(=O)c2ccc(F)cc2)CC1)c1ccc(F)cc1 | -0.2 | 0.2 | i | 2.6 | -1.0 | 1.1
CN=C1S/C(=C/c2cn(CC(=O)OC)c3ccccc23)C(=O)N1C | 67.1 | -1.6 | i | -0.7 | -1.2 | /
N#Cc1ccc(S(=O)(=O)Nc2ccccc2N2CCOCC2)cc1 | / | / | / | / | -2.5 | /
Cc1ccc(CSCC(=O)N2CCN(c3ccc(F)cc3)CC2)cc1 | 0.2 | 0.1 | i | -0.4 | 11.8* | -0.2
CC(=O)N1CCc2cc(S(=O)(=O)NC(C(=O)N3CCN(c4ccccc4F)CC3)C(C)C)ccc21 (stereo not drawn) | / | / | / | / | -0.9 | /
CCOC(=O)c1sc(NC(=O)CSc2nccn2C)nc1C | / | / | / | / | 0.6 | /
O=c1c2ccccc2sn1-c1cccc(Cl)c1 | / | / | / | / | -0.8 | 16.6
O=C(CSc1nc(-c2ccccc2)c(-c2ccccc2)o1)NC1CCS(=O)(=O)C1 (stereo not drawn) | -0.6 | -1.9 | i | -1.4 | 0.6 | /
COc1ccc(O)c(CN2CCC(n3nccc3NC(=O)c3ccccc3Cl)CC2)c1 | / | / | / | / | 9.2* | 2.2
Cc1cc(C)cc(NC(=O)N2CCN(C/C=C/c3ccccc3)CC2)c1 | 0.9 | 1.8 | i | 0.7 | -0.7 | /
COc1ccc(/C=N/NC(=O)C2c3ccccc3-c3ccccc32)cc1 | 2.2 | 1.8 | i | -1.8 | 26.6* | 0.4
COc1ccc(CCNC(=O)c2cc(=O)[nH]c3ccccc23)cc1 | / | / | / | / | 0.5 | /
O=S(=O)(c1ccc(F)cc1)N1CCN(CC(O)COCc2ccccc2)CC1 (stereo not drawn) | / | / | / | / | -1.2 | /
Cc1ccc(/C=N/NC(=O)c2nnn(-c3nonc3N)c2CSc2ccccc2)s1 | / | / | / | / | 8.1* | -3.5
SMILES | L929 necroptosis | TNF necrop inh | HSV augment | Wee1 degr inh | V-ATPase pHluor | V-ATPase pH SP
O=C/C(=C\Nc1ccc(Br)cc1)c1nc2ccccc2o1 | 2.2 | -2.4 | i | 3.6 | 8.9* | 0.5
C[C@@H]1Cn2cnc(C(=O)N[C@@H](C)c3ccccc3)c2C(=O)N1 | / | / | / | / | 4.2* | -0.4
COc1ccc(OC)c2nc(-c3ccc4c(c3)OCO4)ccc12 | / | / | / | / | 0.1 | /
Cc1ccnc(NS(=O)(=O)c2ccc(NC(=O)c3ccc(N4C(=O)CCC4=O)cc3)cc2)n1 | 0.4 | 0.9 | i | -1.9 | 11.6* | 3.3
CN1CCN(C2CC(=O)N(Cc3ccc(N4CCCC4=O)cc3)C2=O)CC1 (stereo not drawn) | 0.2 | -1.8 | i | -0.6 | 10.7* | -2.9
CCC(C)NCCOCCOc1ccc(C)cc1Br (stereo not drawn) | 0.1 | -3.3 | i | -0.3 | 35.8* | 0.9
O=C1OCCC1Sc1nnc(-c2ccccc2)o1 (stereo not drawn) | -0.4 | -2.5 | i | -3.5 | -1.0 | -2.5
